# Sm TGR inh = S. mansoni TGR enzyme inhibition; Q962Y6; purified TGR, DTNB reduction, TNB absorbance 405 nm; Potency, µM (top dose mostly 114 µM), usual class: inhibitors; 360,000 compounds, 3% hits; AID 485364; further: nearly all actives have a fitted effect of over 60% in size
#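 First, TGR (20 nM dispensed) and NADPH were mixed with compound. Second, a 15 min room-temperature incubation followed. Third, further NADPH and then DTNB were added to start the reaction. Finally, TNB absorbance was monitored kinetically.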
# FBPA Giardia inh = blocks Giardia fructose-bisphosphate aldolase activity | purified Giardia FBPA | 290,000 compounds, 0.71% hits | Potency, µM (titrated, usually from 59.6 µM), usual class: inhibitors; further: nearly all actives have a fitted effect of over 55% in size
# Target sequence (A8B2U2 whole entry, looked up): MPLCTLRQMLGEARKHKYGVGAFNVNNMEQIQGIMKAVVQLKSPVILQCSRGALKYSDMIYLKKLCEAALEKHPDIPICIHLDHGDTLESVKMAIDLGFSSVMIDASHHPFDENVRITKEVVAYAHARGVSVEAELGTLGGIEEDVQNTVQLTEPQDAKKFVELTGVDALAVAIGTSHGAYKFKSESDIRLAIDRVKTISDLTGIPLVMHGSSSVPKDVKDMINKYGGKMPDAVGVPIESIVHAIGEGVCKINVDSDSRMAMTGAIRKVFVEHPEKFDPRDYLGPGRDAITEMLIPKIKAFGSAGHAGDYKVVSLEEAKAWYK
#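 40 nM FBPA preincubated 10 min at RT with compound (up to 57.5 uM final), then substrate plus GAPDH/TPI/NAD/arsenate coupling and diaphorase/resazurin added. Fluorescence read after 20 min at RT, 525/598 nm.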
# AmpC inh detg = AmpC beta-lactamase inhibition with detergent present; P00811; AmpC hydrolysis of nitrocefin, absorbance 480 nm, 0.01% Triton; Potency, µM (top dose mostly 114 µM), usual class: inhibitors; 370,000 compounds, 0.041% hits; further: nearly all actives have a fitted effect of over 25% in size
#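 AmpC (5.3 nM in the dispensed reagent) in 20 mM phosphate pH 7.0 with 0.01% (detergent screen) or 0.0001% Triton X-100 was preincubated with compounds for 15 min at room temperature. Nitrocefin was then added from an 800 uM solution, and hydrolysis was followed at 480 nm.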
# AmpC no deterg = inhibitors of E. coli AmpC beta-lactamase without detergent | 330,000 compounds, 0.52% hits | AmpC nitrocefin hydrolysis, absorbance 480 nm, 0.0001% Triton | Potency, µM (series often up to 57.1 µM), usual class: inhibitors; further: nearly all actives have a fitted effect of over 20% in size
#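 AmpC (5.3 nM in the dispensed reagent) in 20 mM phosphate pH 7.0 with 0.01% (detergent screen) or 0.0001% Triton X-100 was preincubated with compounds for 15 min at room temperature. Nitrocefin was then added from an 800 uM solution, and hydrolysis was followed at 480 nm.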
# Hits are given with their value; - = inactive; ? = inconclusive; . = no result given; [ ] = another dose, or the depositor's remark. In the library only some 3.6% were active in any assay of this set; here they are far more common. The call rests on the fitted dose curve; in most records, active means well fitted curve in the direction sought with a large enough effect; inconclusive means small, poorly fitted or top-dose-only effect, or another doubt; inactive means no such curve, though single readings can be large; an effect the other way counts as inactive or inconclusive.
SMILES,Sm TGR inh,FBPA Giardia inh,AmpC inh detg,AmpC no deterg
Cc1ccc(CN2CCNC(=O)C2CC(=O)O)cc1 (stereo unspecified),35.5µM,-,-,-
Cc1nc2ccc(Cl)cc2nc(C)/c1=N\O,?,14µM,?,-
O=C(O)CCc1ccc(-c2ccccc2)o1,1.4µM,-,?,-
CCC(NC(C)C)C(O)c1ccc(O)c(O)c1 (stereo unspecified),?,2.8µM,-,-
Cc1cccc2c1c1ccc3c(c1n2C)C(=O)C=CC3=O,2.51µM,?,-,-
N#Cc1ccc(NCCNCC(=O)N2N=CCC2C#N)nc1 (stereo unspecified),.,-,.,.
COc1ccc(NC(=O)CN2CCCN(S(=O)(=O)c3ccc(Br)cc3)CC2)c(OC)c1,-,.,-,.
O=C(O)c1ccc([N+](=O)[O-])c(CS(=O)(=O)c2ccc(Cl)cc2)c1,-,-,-,-
CSc1nsc(/C=C/Nc2ccc(O)cc2C)c1C#N,-,17.7µM,?,-
O=S(=O)(c1cc(O)ccc1O)c1cccc2c(S(=O)(=O)c3cc(O)ccc3O)cccc12,11.2µM,.,-,20µM
COc1cc2c(cc1OC)CN(c1nc(-c3cccnc3)nc3ccccc13)CC2,?,-,-,-
CCCOc1ccc(N2C(=O)CC(N3CCN(c4ccccc4OC)CC3)C2=O)cc1 (stereo unspecified),50µM,-,?,-
Cc1cc(C)c(C#N)c(OCc2ccc(Cl)nc2)n1,89µM,-,-,-
O=C(O)c1ccccc1S(=O)(=O)CC(=O)N1CCCCC1,-,-,-,-
CCN(CC)c1ccc(C(=O)N2CCN(Cc3ccccc3)CC2)cc1,-,-,?,-
CCOc1ccc(N2C(=O)CC(N(CCc3ccc(S(N)(=O)=O)cc3)C(C)=O)C2=O)cc1 (stereo unspecified),-,-,-,-
COc1ccc([C@]23Cc4cc(OC)c(OC)cc4C(O2)C2=C(CCCC2=O)O3)cc1,3.55µM,?,-[22.9 µM],-[11.4 µM]
Nc1ccc(O)c([N+](=O)[O-])c1,-,.,-,-
O=C(CCS(=O)(=O)c1ccccc1)N(CCCN1CCOCC1)c1nc2ccc(F)cc2s1,13µM,.,-,-
Cc1ccc(C(=O)NN2C(=O)C3C4C=CC(C4)[C@@H]3C2=O)cc1 (stereo partly specified),-,-,-,-
CSc1nnc(SCC(=O)Nc2ccc3[nH]c(=O)[nH]c3c2)s1,-,.,-,-
CC(NC(=O)C(=O)c1cn(CC(=O)N2CCOCC2)c2ccccc12)c1ccccc1 (stereo unspecified),-,.,-,-
Cc1ccc2nsnc2c1NC(=S)NC(=O)c1ccco1,45µM,?,-,-
COc1ccc(CCNC(=O)CN(c2ccc(C)cc2)S(=O)(=O)c2ccc(OC)cc2)cc1,-,.,-,.
Cc1nnc(N2CCN(c3ccccc3F)CC2)c2c1nnn2Cc1ccccc1,-,.,-,.
SMILES,Sm TGR inh,FBPA Giardia inh,AmpC inh detg,AmpC no deterg
O=C(N/N=C/c1c[nH]c2ccccc12)c1cc(Cl)ccc1O,-,-,-,15.8µM
COC(=O)C1=C(C)NC(=O)/C1=C\N(C)C,25.1µM,-,-,-
N#C/C(=C/c1ccc(Br)o1)C(N)=S,3.5µM,-,-,-
COc1ccc(S(=O)(=O)N2CCCCC2)cc1NC(=O)c1[nH]c(C)c(C(C)=O)c1C,.,.,.,-
CC(=O)OCC1=C(C(=O)O)N2C(=O)[C@@H](NC(=O)CSc3ccncc3)[C@H]2SC1,45µM,-,-,-
CCOC(=O)Cc1csc(NC(=O)/C=C/c2ccc(Br)o2)n1,10µM,-,-,-
O=C1NC(=O)C(=Cc2ccc(N3CCN(C(=O)c4ccccc4)CC3)c([N+](=O)[O-])c2)C(=O)N1,11µM,-,-,-
Cc1ccc(OCCC(=O)OCC(=O)NC(=O)c2ccccc2)cc1,-,.,-,-
Cc1ccc(C(=O)NC(=S)Nc2ccc3c(c2)OCCO3)c(C)c1,?,-,-,-
Cc1ccccc1C(=O)NC1CCN(CC(=O)Nc2ccc(N(C)C)cc2)CC1,40µM,-,?,-
CC1CCCCC1NC(=O)CCn1ccc2cc(S(=O)(=O)N3CCCC3)ccc21 (stereo unspecified),-,-,?,-
